Screens as filed in PubChem BioAssay.
Only a selection was taken, and hits are over-represented in it overall.
GIRK2 act: activators of NPY4-receptor-primed GIRK2 channels, summary, cell-based, HEK293, thallium flux; HEK293 GIRK2/NPY4 cells, thallium flux fluorescence; activation (% efficacy), % for hits at 37.5 µM; G protein-activated inward rectifier potassium channel 2 (Homo sapiens), P48051; 34,000 tested, under 10 active;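 active means primary screen hit, no activity in plain HEK293 cells, and in GIRK2-only cells above 5% efficacy rising with concentration; inactive means the rest, including fluorescent compounds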;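 further: efficacy is normalized control-subtracted fluorescence 15 s after thallium addition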
Target sequence (P48051 whole entry, looked up): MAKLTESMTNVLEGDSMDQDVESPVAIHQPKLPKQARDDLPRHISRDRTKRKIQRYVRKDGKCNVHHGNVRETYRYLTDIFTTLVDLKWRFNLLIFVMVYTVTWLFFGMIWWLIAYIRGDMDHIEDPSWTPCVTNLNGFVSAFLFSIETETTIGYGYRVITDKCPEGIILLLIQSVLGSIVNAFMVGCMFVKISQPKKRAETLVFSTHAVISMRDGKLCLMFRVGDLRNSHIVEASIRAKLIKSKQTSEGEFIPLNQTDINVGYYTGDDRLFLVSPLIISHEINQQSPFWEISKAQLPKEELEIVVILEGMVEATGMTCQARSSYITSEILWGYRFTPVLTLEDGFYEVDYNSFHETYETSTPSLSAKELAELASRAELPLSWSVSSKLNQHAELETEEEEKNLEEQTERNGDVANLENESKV
AMPAR-TARP mod: modulators of GluA2-stargazin AMPA receptor complexes, primary screen, cell-based, membrane potential dye; Voltage-dependent calcium channel gamma-2 subunit (Mus musculus) + Glutamate receptor 2 …; HEK293 GluA2+stargazin, membrane potential dye (FDSS), glutamate EC50; hits were called plate by plate, in both directions; calls only at 30 µM; 3.5% of 40,000 active; AID 1259245, 2017;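 active means any of four per-well response measures lying three or more SD from its plate-wide compound average, in either direction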
Active calls of the source: *; i = inactive; . = not tested or not shown; + = active, no number.

SMILES	GIRK2 act	AMPAR-TARP mod
COC(=O)c1cccc(NS(=O)(=O)c2ccc(F)cc2)c1C	.	i
Cc1nn(C2CCS(=O)(=O)C2)c(C)c1CC(=O)Nc1ccc(F)c(Cl)c1 (centres undefined)	i	i
O=C(NCc1ccc2c(c1)OCO2)C(=O)NCC1CCN(C(=O)c2ccncc2)CC1	i	+
CC(C)CCNC(=O)CCCCn1c(=O)c2ccccc2n(CC(=O)NCc2ccccc2)c1=O	.	+
Cc1ccc(C)c(Sc2cc(N3CCC(C(=O)NCC4CCCO4)CC3)ncn2)c1 (centres undefined)	i	+
Cc1ccc(C(c2c(C)[nH]c3ccccc23)N2CCC(C)CC2)cc1 (centres undefined)	.	i
Cc1cc(=O)[nH]c2cc(NC(=O)/C=C\c3cccs3)ccc12	i	.
CC(=O)Nc1nn(C)c2c1C(c1ccccc1)CC(=O)N2 (centres undefined)	i	i
CCCOc1cn(-c2ccc(F)cc2)nc1C(=O)NCCc1ccccc1	i	i
O=C(c1ccco1)N1CCC(COCc2ccccc2)CC1	i	i
COC(=O)c1c(NC(=O)c2ccco2)sc2c1CC(C)(C)NC2(C)C	i	+
O=C(NCC1CCN(C2CCCC2)CC1)c1c(F)cccc1Cl	i	.
CSc1nn(CC(=O)NCc2ccc(C)cc2)c(N)c1-c1nc(-c2ccc3c(c2)OCO3)no1	.	i
Cn1c(=O)c2c(NCCc3ccc(S(N)(=O)=O)cc3)ccnc2n(C)c1=O	i	+
CCOc1cccc2cc(C(=O)NCCOc3ccc(-c4ccc(C)cc4)nn3)c(=O)oc12	i	i
Cc1ccc(CSc2nc(CC(=O)NCCC3=CCCCC3)cs2)cc1	i	+
CCn1c(=O)c2c(nc3n(-c4ccc(OC)cc4)c(C)c(C)n23)n(C)c1=O	.	i
Cc1c(Cl)cccc1NC(=O)C(=O)NCCn1ccnc1C	i	i
CCc1c(C)nc(SCC(=O)Nc2cc(C(F)(F)F)ccc2Cl)[nH]c1=O	.	+
O=S(=O)(NCC(O)(c1ccco1)C1CC1)c1ccc2c(c1)OCCO2 (centres undefined)	i	i
Cc1cc(C)cc(-n2ccnc(SCC(=O)Nc3c(C)cc(C)cc3C)c2=O)c1	.	+
CCOC(=O)N(C)Cc1nc2ccccc2n1Cc1c(F)cccc1Cl	.	+
CC1(C)CC(=O)C2=C(C1)NC1=C(C(=O)c3ccccc31)C2c1ccc(C(F)(F)F)cc1 (centres undefined)	.	+
CC1=NN(c2ccccc2)C(=O)C1C(=O)c1cccc(F)c1 (centres undefined)	i	+
Cc1ccc(CNC(=O)C(=O)NCc2ccsc2)cc1	i	i
SMILES	GIRK2 act	AMPAR-TARP mod
CCCCOc1ccccc1-c1cc2c(SCC(=O)Nc3c(C)cccc3C)nccn2n1	i	i
Cc1cc(C)c2sc(N(CCCN(C)C)C(=O)c3ccn(C)n3)nc2c1	i	+
Cc1cnc2c(c1SCCN1CCCCC1)c(=O)n(C)c(=O)n2C	i	+
Cc1cccn2c(=O)c(/C=N/O)c(NCCO)nc12	.	i
CCCCNC(=O)c1snc(-c2ccc(OC)cc2)c1N	i	.
O=C(NCC1CCN(C(=O)c2cc3ccccc3o2)CC1)c1cc(Cl)ccc1Cl	i	i
N#Cc1nc(-c2ccc(S(=O)(=O)N3CCCCCC3)cc2)oc1NCCN1CCOCC1	i	i
O=C(NCC1(O)CCc2ccccc21)Nc1ccc(Cl)c(Cl)c1 (centres undefined)	i	+
O=C(CCCc1ccccc1)N1CC(c2nc(-c3ncccn3)no2)C1	.	i
CCOc1ccc(C(=O)NCC(c2ccc(F)cc2)N2CCOCC2)cc1OCC (centres undefined)	.	i
CSc1ccc(CC(=O)Nc2ccc([N+](=O)[O-])cc2)cc1	.	+
COc1ccc(C(=O)Nc2nnc(-c3ccccc3OC)o2)cc1OC	.	+
O=C(Cn1cnc(-c2cccs2)cc1=O)NCC(F)(F)F	i	+
O=C(Nc1ccccc1)C(=O)Nc1ccc([N+](=O)[O-])cc1	.	i
CC(C)n1ccc(C(=O)N(Cc2ccccn2)c2nc3c(Cl)cccc3s2)n1	i	+
O=C1CC(c2nc3ccccc3n2Cc2ccccc2F)CN1Cc1ccccc1 (centres undefined)	.	+
COc1ccc(CCNC(=O)Nc2ccc3c(c2)N(C(=O)c2ccccc2)CCC3)cc1	i	.
COc1cc(OC)cc(C(=O)NCC(c2cccc3ccccc23)N2CCOCC2)c1 (centres undefined)	i	i
COc1ccc(S(=O)(=O)Nc2nc(CCC(=O)NC(C)C)cs2)cc1	i	i
Cc1cccc(NC(=O)Cn2cccc(-c3nc(-c4ccc(Br)cc4)no3)c2=O)c1	i	i
COc1ccc(-c2cc(C(F)(F)F)nc(SCC(=O)N3CCCC3)n2)cc1OC	.	i
CCS(=O)(=O)N1CCCc2cc(NC(=O)NCCc3ccc(OC)cc3)ccc21	i	i
COc1ccc(-c2ccc(=O)n(CCCC(=O)O)n2)cc1	.	i
COc1ccc(-n2nnc3c(N4CCN(C(=O)c5ccccc5SC)CC4)ncnc32)cc1	.	+
Cc1cc(N2CCN(C(=O)COc3ncccn3)CC2)nc(N2CCCCC2)n1	i	.
SMILES	GIRK2 act	AMPAR-TARP mod
COc1nn(C)cc1C(=O)Nc1cc(-c2cccs2)nn1CCO	i	i
Cn1c(=O)[nH]c(=O)c2c1nc(N1CCN(CC(N)=O)CC1)n2CCCc1ccccc1	.	+
CN(C)CCCNc1oc(-c2ccco2)nc1S(=O)(=O)c1ccccc1	i	i
Cc1cc(C)c2c(n1)nn1c(N3CCN(CCOc4ccc(Cl)cc4)CC3)cc(C)nc21	.	i
CC(C)Cc1cnc2c(c1SCC(=O)NC1CCCC1)c(=O)n(C)c(=O)n2C	.	+
Cc1ccc2nc3c(cc(C(=O)NCCN4CCOCC4)n3C)c(=O)n2c1	i	i
COc1ccc(OC)c(NC(=O)NCCNc2ccc(Nc3cc(C)ccn3)nn2)c1	i	.
O=C(CCCCn1c(=O)c2ccccc2n(CC(=O)NC2CCCCC2)c1=O)NCc1cccs1	i	+
COc1ccc(-c2nc3c4cnn(-c5ccc(C)c(Cl)c5)c4ncn3n2)c(O)c1	i	i
Cc1c(Cl)cccc1S(=O)(=O)NCC1CCN(Cc2ccsc2)CC1	i	.
Cc1nc2ccccn2c1C(=O)NCC1CCN(S(=O)(=O)C2CC2)CC1	i	i
CN(C)C(=O)CSc1ncnc2sc(-c3ccccc3)cc12	i	+
CC(O)(CNC(=O)c1cc(Cl)ccc1Cl)c1ccc2c(c1)OCO2 (centres undefined)	i	i
Cn1c(=O)c2cc(C(=O)NCCc3ccc(S(N)(=O)=O)cc3)sc2n(C)c1=O	i	+
CC(C)(C)c1ccc(S(=O)(=O)c2cc3cc(F)cc(F)c3oc2=O)cc1	.	i
CCCn1c(-c2ccc(OC)cc2)nc2c(c(=O)c3ccccc3n2C)c1=O	.	i
COc1ccccc1-c1nnc(NC(=O)CS(=O)(=O)Cc2ccccc2)o1	i	i
